Results taken from PubChem BioAssay (NCATS).
Inconclusive results are not listed. Values without a mark were called inactive. The source made the active and inactive calls. Calls come from the whole dose curve; as a rule, active = well fitted cell-killing curve with a large enough effect; inconclusive = small, poorly fitted or top-dose-only effect, or effect the other way; inactive = no such curve, though single readings can be large or run the other way.

Test: Quantitative High-Throughput drug screen in 47 multiple myeloma cell lines against the NCATS MIPE library collection: OPM1_PLB cell viability assay (AID 1918989); note: nearly all actives have a fitted effect of over 40% in size
Conditions: CellTiter-Glo, 48 h; series mostly up to 45.8 µM; viability (% of control): at the top concentration
Procedure, shortened: (§1)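 500 cells/well per myeloma line exposed to pinned MIPE 4.0 compounds for 48 h at 37 °C, 5% CO2. Viability read as ATP by CellTiter-Glo luminescence, normalised to DMSO-only (100%) and media-only (0%) wells.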
Potency is the fitted concentration of half-maximal effect.

SMILES	viability (% of control)	Potency
Nc1nc(F)nc2c1ncn2[C@@H]1O[C@H](COP(=O)(O)O)[C@@H](O)[C@H]1O	132%	
Cc1cccc(Nc2nc(-c3ccncc3)cs2)c1		14.8 µM (active)
Nc1ncnc2ccccc12	139%	
CC(C)(C)NC(=O)Nc1cccc(Nc2ncc(F)c(NC(C)(C)CO)n2)c1		13.2 µM (active)
CS(=O)c1ccc(-c2nc(-c3ccc(F)cc3)c(-c3ccncc3)[nH]2)cc1 (stereo not given)		48.1 µM (active)
CC(C)(C)Cn1c(N)nc2ccc(-c3[nH]c(C(C)(C)C)nc3-c3ccc(F)cc3)nc21		20.9 µM (active)
COc1ccc(Cc2nccc3cc(OC)c(OC)cc23)cc1OC		11.8 µM (active)
COc1ccc2c(Oc3ccc(NC(=O)c4c(C)n(CC(C)(C)O)n(-c5ccccc5)c4=O)cc3F)ccnc2c1		18.7 µM (active)
O=C1C[C@@H](c2ccc(O)cc2)Oc2cc(O)cc(O)c21	125%	
O=C(O)c1cc(O)c2c(c1)C(=O)c1cccc(O)c1C2=O	126% [at 92.2 µM]	
NC(=O)c1ccc2nc(-c3ccc(Oc4ccc(Cl)cc4)cc3)[nH]c2c1		6.62 µM (active)
O=C(O)CCC1CCC(c2cc(F)ccc2F)(S(=O)(=O)c2ccc(Cl)cc2)CC1 (stereo not given)		5.26 µM (active)
COc1ccc(Cc2ccc(NC(N)=O)cc2)cc1-c1cccc(Cl)c1	132%	
CC[C@H]1OC(=O)[C@H](C)C(=O)[C@H](C)[C@@H](O[C@H]2O[C@H](C)C[C@H](N(C)C)[C@@H]2O)[C@](C)(OC)C[C@@H](C)C(=O)[C@H](C)[C@H]2N(CCCCn3cnc(-c4cccnc4)c3)C(=O)O[C@]12C	101%	
CC(C)C[C@H](CC(=O)O)C(=O)N[C@@H](Cc1c[nH]c2ccccc12)C(=O)N[C@@H](C)c1ccccc1	131%	
COc1ccc(C2CC(c3ccccc3)=NN2c2ccc(S(N)(=O)=O)cc2)cc1 (stereo not given)		20.9 µM (active)
COc1cccc2c1CCCC2CCCN1CCN(C2CCCCC2)CC1 (stereo not given)		20.9 µM (active)
CN[C@@H](C)C(=O)N[C@H]1CN(C(=O)CC(C)C)CC[C@H]2CC[C@@H](C(=O)NC(c3ccccc3)c3ccccc3)N2C1=O		14.8 µM (active)
C=C1C(=O)OC(CCCCCCCC)C1C(=O)O (stereo not given)		20.9 µM (active)

SMILES	viability (% of control)	Potency
O=C(OCC#CCSc1nnc(-c2cccc3ccccc23)o1)c1cc2ccccc2s1	113%	
CON=C(C(=O)N[C@@H]1C(=O)N2C(C(=O)OCOC(=O)C(C)(C)C)=C(C=Cc3scnc3C)CS[C@H]12)c1csc(N)n1	131%	
NC[C@@H]1O[C@@H](O[C@H]2[C@@H](O)[C@H](O[C@@H]3[C@@H](O)[C@@H](N)C[C@H](N)[C@H]3O[C@H]3O[C@H](CN)[C@@H](O)[C@@H](O)[C@H]3N)O[C@H]2CO)[C@H](N)[C@@H](O)[C@@H]1O	149%	
CN(C[C@@H]1COCCO1)S(=O)(=O)Nc1ccc2ccc3ncc(-c4cnn(C)c4)cc3c(=O)c2c1		2.35 µM (active)
O=C(Nc1cccc(Br)c1)c1cccc(S(=O)(=O)N2CCCCCC2)c1		18.7 µM (active)
O=C1Nc2ccc(Cl)cc2C(C#CC2CC2)(C(F)(F)F)O1 (stereo not given)		20.9 µM (active)
CN1CCN(CCOc2cc(OC3CCOCC3)c3c(Nc4c(Cl)ccc5c4OCO5)ncnc3c2)CC1		20.9 µM (active)
Cc1c[nH]c(C=C2C(=O)Nc3ccccc32)c1CCC(=O)O		0.833 µM (active)
COc1ccc2c(Oc3ccc(NC(=O)c4c(C)n(CC(C)(C)O)n(-c5ccccc5)c4=O)nc3)ccnc2c1	125%	
O=C(NC1CCOCC1)c1ccc(-c2cc(-c3cn[nH]c3-c3ccccn3)ccn2)cc1	122%	
COCCCCC(=NOCCN)c1ccc(C(F)(F)F)cc1		23.5 µM (active)
CCN(CC)CCOc1ccc(C(=C(Cl)c2ccccc2)c2ccccc2)cc1	134%	
CCC(CC)[C@H](NC(C)=O)[C@@H]1[C@H](O)[C@@H](C(=O)O)C[C@@H]1N=C(N)N	99.1%	
NC(=O)c1cccc(-c2cc(Nc3ccc(OC(F)(F)F)cc3)ncn2)c1		18.7 µM (active)
CN(C)c1cc(NC(=O)CNC(C)(C)C)c(O)c2c1C[C@@H]1C[C@H]3[C@H](N(C)C)C(=O)C(C(N)=O)=C(O)[C@@]3(O)C(=O)C1=C2O	133%	
CC(=O)OC1C(C)OC(Oc2c(-c3ccc(O)cc3)oc3cc(O)cc(O)c3c2=O)C(O)C1OC(C)=O (stereo not given)		10.5 µM (active)
CC1(C)Cc2c(sc(NC(=S)NC(=O)c3ccccc3)c2C(=O)O)CO1	119%	
COc1cccc(-c2cc(=O)c3ccccc3o2)c1N		16.6 µM (active)
O=c1cc(-c2ccc(O)cc2)oc2cc(O)cc(O)c12		18.7 µM (active)

Test: Quantitative High-Throughput drug screen in 47 multiple myeloma cell lines against the NCATS MIPE library collection: U266_ATCC cell viability assay (AID 1919864); note: nearly all actives have a fitted effect of over 35% in size
Conditions: U266 myeloma viability, CellTiter-Glo ATP luminescence, 48 h; series mostly up to 45.8 µM; viability (% of DMSO control): at the top concentration
Procedure, shortened: as §1

SMILES	Potency	viability (% of DMSO control) [%]
Nc1nc(F)nc2c1ncn2[C@@H]1O[C@H](COP(=O)(O)O)[C@@H](O)[C@H]1O	0.526 µM (active)	
Cc1cccc(Nc2nc(-c3ccncc3)cs2)c1		89.9
Nc1ncnc2ccccc12		127
CC(C)(C)NC(=O)Nc1cccc(Nc2ncc(F)c(NC(C)(C)CO)n2)c1		108
NC(=O)c1ccc2nc(-c3ccc(Oc4ccc(Cl)cc4)cc3)[nH]c2c1		90.3
O=C(O)CCC1CCC(c2cc(F)ccc2F)(S(=O)(=O)c2ccc(Cl)cc2)CC1 (stereo not given)	6.62 µM (active)	
COc1ccc(Cc2ccc(NC(N)=O)cc2)cc1-c1cccc(Cl)c1	8.33 µM (active)	
CC[C@H]1OC(=O)[C@H](C)C(=O)[C@H](C)[C@@H](O[C@H]2O[C@H](C)C[C@H](N(C)C)[C@@H]2O)[C@](C)(OC)C[C@@H](C)C(=O)[C@H](C)[C@H]2N(CCCCn3cnc(-c4cccnc4)c3)C(=O)O[C@]12C		109
COc1ccc(C2CC(c3ccccc3)=NN2c2ccc(S(N)(=O)=O)cc2)cc1 (stereo not given)		105
O=C(OCC#CCSc1nnc(-c2cccc3ccccc23)o1)c1cc2ccccc2s1		112
NC[C@@H]1O[C@@H](O[C@H]2[C@@H](O)[C@H](O[C@@H]3[C@@H](O)[C@@H](N)C[C@H](N)[C@H]3O[C@H]3O[C@H](CN)[C@@H](O)[C@@H](O)[C@H]3N)O[C@H]2CO)[C@H](N)[C@@H](O)[C@@H]1O		116
CN(C[C@@H]1COCCO1)S(=O)(=O)Nc1ccc2ccc3ncc(-c4cnn(C)c4)cc3c(=O)c2c1	3.32 µM (active)	
O=C1Nc2ccc(Cl)cc2C(C#CC2CC2)(C(F)(F)F)O1 (stereo not given)	23.5 µM (active)	
Cc1c[nH]c(C=C2C(=O)Nc3ccccc32)c1CCC(=O)O		106
COc1ccc2c(Oc3ccc(NC(=O)c4c(C)n(CC(C)(C)O)n(-c5ccccc5)c4=O)nc3)ccnc2c1		111
O=C(NC1CCOCC1)c1ccc(-c2cc(-c3cn[nH]c3-c3ccccn3)ccn2)cc1		124
COCCCCC(=NOCCN)c1ccc(C(F)(F)F)cc1	16.6 µM (active)	
CCN(CC)CCOc1ccc(C(=C(Cl)c2ccccc2)c2ccccc2)cc1	16.6 µM (active)	
CN(C)c1cc(NC(=O)CNC(C)(C)C)c(O)c2c1C[C@@H]1C[C@H]3[C@H](N(C)C)C(=O)C(C(N)=O)=C(O)[C@@]3(O)C(=O)C1=C2O		125
CC(=O)OC1C(C)OC(Oc2c(-c3ccc(O)cc3)oc3cc(O)cc(O)c3c2=O)C(O)C1OC(C)=O (stereo not given)	18.7 µM (active)	
COc1cccc(-c2cc(=O)c3ccccc3o2)c1N	8.33 µM (active)	
O=c1cc(-c2ccc(O)cc2)oc2cc(O)cc(O)c12	20.9 µM (active)	
